# Experimental data reported in the supplement of paper PMC4466140.
# Tests used:
# Experiment in all cases: SPOT peptide array binding signal intensity (averaged, normalized) (arbitrary units (background-subtracted, floor 0; scale differs between SH3 domains)); higher = stronger binding of the SH3 domain to the peptide
# [1] = target: CaNbp2
# In short: (§1)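 Four yeast species supplied the SH3 domains, which were expressed as GST fusions in E. coli BL21(DE3) and purified on glutathione Sepharose. Incubation with cellulose membranes carrying synthetic 15-mer peptides, cysteines exchanged for serines, ran overnight at 4°C at 10 μg/ml in TBS-based blocking buffer. Binding signal is reported as normalized, background-subtracted spot intensity averaged over replicates, in arbitrary units not shared between domains.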
# [2] = target: CaRvs167
# In short: as §1
# [3] = target: CaRvs167-3
# In short: as §1
# [4] = target: CaSho1
# In short: as §1
# [5] = target: CaSla1-D1-D2
# In short: as §1
# [6] = target: CaSla1-D3
# In short: as §1
# [7] = target: ScAbp1
# In short: as §1
# [8] = target: ScBbc1
# In short: as §1
# [9] = target: ScBem1-D1
# In short: as §1
# [10] = target: ScBzz1-D1
# In short: as §1
# [11] = target: ScBzz1-D2
# In short: as §1
# [12] = target: ScCyk3
# In short: as §1
# [13] = target: ScFus1
# In short: as §1
# [14] = target: ScHof1
# In short: as §1
# [15] = target: ScHse1
# In short: as §1
# [16] = target: ScLsb1
# In short: as §1
# [17] = target: ScLsb2
# In short: as §1
# [18] = target: ScLsb3
# In short: as §1
# [19] = target: ScLsb4
# In short: as §1
# [20] = target: ScMyo3
# In short: as §1
# [21] = target: ScMyo5
# In short: as §1
# [22] = target: ScNbp2
# In short: as §1
# [23] = target: ScPex13
# In short: as §1
# [24] = target: ScRvs167
# In short: as §1
# [25] = target: ScSho1
# In short: as §1
# [26] = target: ScSla1-D1-D2
# In short: as §1
# [27] = target: ScSla1-D3
# In short: as §1
# [28] = target: SpAbp1-D1
# In short: as §1
# [29] = target: SpBbc1
# In short: as §1
# [30] = target: SpBzz1-D1
# In short: as §1
# [31] = target: SpBzz1-D2
# In short: as §1
# [32] = target: SpCyk3
# In short: as §1
# [33] = target: SpHof1
# In short: as §1
# [34] = target: SpHof1-2
# In short: as §1
# [35] = target: SpHof1-3
# In short: as §1
# [36] = target: SpHse1
# In short: as §1
# [37] = target: SpLsb1
# In short: as §1
# [38] = target: SpLsb4
# In short: as §1
# [39] = target: SpMyo1
# In short: as §1
# [40] = target: SpNbp2
# In short: as §1
# [41] = target: SpPex13
# In short: as §1
# [42] = target: SpRvs167
# In short: as §1
# [43] = target: SpSla1-D1-D2
# In short: as §1
# [44] = target: SpSla1-D3
# In short: as §1
# [45] = target: AgAbp1
# In short: as §1
# [46] = target: AgBbc1
# In short: as §1
# [47] = target: AgBem1-D1
# In short: as §1
# [48] = target: AgBzz1-D1
# In short: as §1
# [49] = target: AgBzz1-D2
# In short: as §1
# [50] = target: AgCyk3
# In short: as §1
# [51] = target: AgFus1
# In short: as §1
# [52] = target: AgHof1
# In short: as §1
# [53] = target: AgHse1
# In short: as §1
# [54] = target: AgLsb1
# In short: as §1
# [55] = target: AgLsb4
# In short: as §1
# [56] = target: AgMyo5
# In short: as §1
# [57] = target: AgNbp2
# In short: as §1
# [58] = target: AgRvs167
# In short: as §1
# [59] = target: AgSho1
# In short: as §1
# [60] = target: AgSla1-D1-D2
# In short: as §1
# [61] = target: AgSla1-D3
# In short: as §1
# [62] = target: CaAbp1-D1
# In short: as §1
# [63] = target: CaAbp1-D2
# In short: as §1
# [64] = target: CaBbc1
# In short: as §1
# [65] = target: CaBem1-D1
# In short: as §1
# [66] = target: CaBzz1-D1
# In short: as §1
# [67] = target: CaBzz1-D2
# In short: as §1
# [68] = target: CaCyk3
# In short: as §1
# [69] = target: CaFus1
# In short: as §1
# [70] = target: CaHof1
# In short: as §1
# [71] = target: CaHse1
# In short: as §1
# [72] = target: CaLsb1
# In short: as §1
# [73] = target: CaLsb4
# In short: as §1
# [74] = target: CaMyo5
# In short: as §1
binder,measurement,setting,value
TTNRGPPPLPPRANV,SPOT peptide array binding signal intensity,[1],35
same,SPOT peptide array binding signal intensity,[2],1980
same,SPOT peptide array binding signal intensity,[3],≤ 0
same,SPOT peptide array binding signal intensity,[4],0.5
same,SPOT peptide array binding signal intensity,[5],436
same,SPOT peptide array binding signal intensity,[6],1.5
same,SPOT peptide array binding signal intensity,[7],12
same,SPOT peptide array binding signal intensity,[8],74
same,SPOT peptide array binding signal intensity,[9],6
same,SPOT peptide array binding signal intensity,[10],144
same,SPOT peptide array binding signal intensity,[11],8
same,SPOT peptide array binding signal intensity,[12],1
same,SPOT peptide array binding signal intensity,[13],≤ 0
same,SPOT peptide array binding signal intensity,[14],272
same,SPOT peptide array binding signal intensity,[15],21.5
same,SPOT peptide array binding signal intensity,[16],576
same,SPOT peptide array binding signal intensity,[17],583
same,SPOT peptide array binding signal intensity,[18],6820
same,SPOT peptide array binding signal intensity,[19],3960
same,SPOT peptide array binding signal intensity,[20],492
same,SPOT peptide array binding signal intensity,[21],277
same,SPOT peptide array binding signal intensity,[22],43
same,SPOT peptide array binding signal intensity,[23],2050
same,SPOT peptide array binding signal intensity,[24],2870
same,SPOT peptide array binding signal intensity,[25],128
same,SPOT peptide array binding signal intensity,[26],255
same,SPOT peptide array binding signal intensity,[27],15.2
same,SPOT peptide array binding signal intensity,[28],41.5
same,SPOT peptide array binding signal intensity,[29],106
same,SPOT peptide array binding signal intensity,[30],3230
same,SPOT peptide array binding signal intensity,[31],11
same,SPOT peptide array binding signal intensity,[32],16
same,SPOT peptide array binding signal intensity,[33],15.2
same,SPOT peptide array binding signal intensity,[34],42.8
same,SPOT peptide array binding signal intensity,[35],344
same,SPOT peptide array binding signal intensity,[36],≤ 0
same,SPOT peptide array binding signal intensity,[37],1680
same,SPOT peptide array binding signal intensity,[38],4080
same,SPOT peptide array binding signal intensity,[39],853
same,SPOT peptide array binding signal intensity,[40],≤ 0
same,SPOT peptide array binding signal intensity,[41],7
same,SPOT peptide array binding signal intensity,[42],2550
same,SPOT peptide array binding signal intensity,[43],1
same,SPOT peptide array binding signal intensity,[44],≤ 0
DTFLPPPPPPPSNFE,SPOT peptide array binding signal intensity,[45],2
same,SPOT peptide array binding signal intensity,[46],≤ 0
same,SPOT peptide array binding signal intensity,[47],≤ 0
same,SPOT peptide array binding signal intensity,[48],≤ 0
same,SPOT peptide array binding signal intensity,[49],≤ 0
same,SPOT peptide array binding signal intensity,[50],1
same,SPOT peptide array binding signal intensity,[51],≤ 0
same,SPOT peptide array binding signal intensity,[52],23.5
same,SPOT peptide array binding signal intensity,[53],4.5
same,SPOT peptide array binding signal intensity,[54],≤ 0
same,SPOT peptide array binding signal intensity,[55],≤ 0
same,SPOT peptide array binding signal intensity,[56],1100
same,SPOT peptide array binding signal intensity,[57],≤ 0
same,SPOT peptide array binding signal intensity,[58],1.33
same,SPOT peptide array binding signal intensity,[59],≤ 0
same,SPOT peptide array binding signal intensity,[60],≤ 0
same,SPOT peptide array binding signal intensity,[61],0.5
same,SPOT peptide array binding signal intensity,[62],≤ 0
same,SPOT peptide array binding signal intensity,[63],≤ 0
same,SPOT peptide array binding signal intensity,[64],≤ 0
same,SPOT peptide array binding signal intensity,[65],≤ 0
same,SPOT peptide array binding signal intensity,[66],108
same,SPOT peptide array binding signal intensity,[67],11.8
same,SPOT peptide array binding signal intensity,[68],≤ 0
same,SPOT peptide array binding signal intensity,[69],≤ 0
same,SPOT peptide array binding signal intensity,[70],≤ 0
same,SPOT peptide array binding signal intensity,[71],3.25
same,SPOT peptide array binding signal intensity,[72],≤ 0
same,SPOT peptide array binding signal intensity,[73],≤ 0
same,SPOT peptide array binding signal intensity,[74],11.5
same,SPOT peptide array binding signal intensity,[1],≤ 0
same,SPOT peptide array binding signal intensity,[2],0.5
same,SPOT peptide array binding signal intensity,[3],≤ 0
same,SPOT peptide array binding signal intensity,[4],12
same,SPOT peptide array binding signal intensity,[5],≤ 0
same,SPOT peptide array binding signal intensity,[6],≤ 0
same,SPOT peptide array binding signal intensity,[7],≤ 0
same,SPOT peptide array binding signal intensity,[8],≤ 0
same,SPOT peptide array binding signal intensity,[9],≤ 0
same,SPOT peptide array binding signal intensity,[10],2.5
same,SPOT peptide array binding signal intensity,[11],≤ 0
same,SPOT peptide array binding signal intensity,[12],≤ 0
same,SPOT peptide array binding signal intensity,[13],≤ 0
same,SPOT peptide array binding signal intensity,[14],25.5
same,SPOT peptide array binding signal intensity,[15],≤ 0
same,SPOT peptide array binding signal intensity,[16],≤ 0
same,SPOT peptide array binding signal intensity,[17],≤ 0
same,SPOT peptide array binding signal intensity,[18],≤ 0
same,SPOT peptide array binding signal intensity,[19],≤ 0
same,SPOT peptide array binding signal intensity,[20],2140
same,SPOT peptide array binding signal intensity,[21],1690
same,SPOT peptide array binding signal intensity,[22],≤ 0
same,SPOT peptide array binding signal intensity,[23],140
same,SPOT peptide array binding signal intensity,[24],1
same,SPOT peptide array binding signal intensity,[25],≤ 0
same,SPOT peptide array binding signal intensity,[26],≤ 0
same,SPOT peptide array binding signal intensity,[27],≤ 0
same,SPOT peptide array binding signal intensity,[28],≤ 0
same,SPOT peptide array binding signal intensity,[29],≤ 0
same,SPOT peptide array binding signal intensity,[30],1360
